DRD3 agonist: activates the human D3 dopamine receptor. P35462. D3R DiscoveRx beta-arrestin cells, luminescence, 90 min. max activation, %. 0.58% of 410,000 active. AID 652048; in the data active = max activation above about 30%
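Agonist mode: compounds and dopamine controls were applied to plated cells for 90 min at 37 degrees C after an overnight attachment at 1500 cells/well. Luminescent read-out followed 30 - 60 minutes at room temperature with DiscoveRx detection reagent.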
D1 PAM: human D1 dopamine receptor positive modulation; P21728; HEK293 TREx D1 cells, calcium flux, dopamine EC20 potentiation; potentiation, % at 10 µM; 0.036% of 360,000 active; AID 504651; in the data active = potentiation above about 30%
Target sequence (P21728 whole entry, looked up): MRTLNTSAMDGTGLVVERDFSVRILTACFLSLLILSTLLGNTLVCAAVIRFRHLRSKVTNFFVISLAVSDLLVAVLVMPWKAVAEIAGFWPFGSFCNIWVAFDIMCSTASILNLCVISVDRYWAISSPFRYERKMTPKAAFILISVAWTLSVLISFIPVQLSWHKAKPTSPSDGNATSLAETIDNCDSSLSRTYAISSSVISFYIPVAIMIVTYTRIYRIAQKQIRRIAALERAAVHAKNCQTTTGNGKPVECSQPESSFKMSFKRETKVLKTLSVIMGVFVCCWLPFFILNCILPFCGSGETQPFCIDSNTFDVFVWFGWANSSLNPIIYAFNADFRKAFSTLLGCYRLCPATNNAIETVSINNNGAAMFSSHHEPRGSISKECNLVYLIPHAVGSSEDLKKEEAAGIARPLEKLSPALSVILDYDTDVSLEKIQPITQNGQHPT
D1 agonist: agonists of human D1 dopamine receptor. P21728. HEK293 T-REx D1 cells, calcium flux, agonist mode. activation, % at 2 µM. 1% of 360,000 active. AID 504660; in the data active = activation above about 30%
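Inducible HEK293 T-REx D1 cells, force-coupled to calcium signalling, were plated at 4000 cells/well with tetracycline and held overnight at 30 C. After no-wash calcium dye loading, compound-evoked calcium rise over 180 s flagged agonists.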
D3 antag: blocks the human D3 dopamine receptor; P35462; D3R cells, DiscoveRx beta-arrestin luminescence, antagonist mode; active compounds read low; max response, negative = inhibition, %; 2.5% of 360,000 active; AID 652054; in the data active = max response below about -50%; inconclusive = no clear call, values can overlap the other calls
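Cells expressing the human receptor were seeded at 1500 cells/well, incubated overnight at 37 degrees C in 5% CO2, then exposed to library compounds with dopamine controls for 90 minutes at 37 degrees C before luminescent detection.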
D1 antagonist: human D1 dopamine receptor antagonism; P21728; HEK293 TREx D1 cells, calcium flux, dopamine EC80; active compounds read low; activity change, negative = inhibition, % at 10 µM; 3.2% of 360,000 active; AID 504652; in the data active = activity change below about -30%
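Using tetracycline-induced force-coupled D1 Hek293 cells and a calcium dye, signals were followed for 180 s after compound, then for 180 s after EC80 dopamine, to detect inhibitors.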
Each line names hits and unclear results; the compound was inactive in the other large screens; ! = repeats disagree. Hits are enriched below; roughly 6% of the tested compounds scored in any of these assays.

Fc1ccc(Nc2nc(-c3ccncc3)cs2)cc1	D1 antagonist -52
Cc1cc(Br)cn2c(Cc3ccsc3)c(-c3ccco3)nc12	D3 antag -55.6 (no result: D1 PAM, D1 agonist, D1 antagonist)
Cc1nn(CC(=O)OCC(=O)c2ccc(OC(F)F)cc2)c(C)c1[N+](=O)[O-]	D1 antagonist -31
CCOC(=O)c1c(NC(=O)CSc2nnc3c(n2)[nH]c2ccccc23)sc2c1CCN(C)C2	D3 antag -60.2 (no result: D1 PAM, D1 agonist, D1 antagonist)
COc1ccc(C(CC(=O)N2CCCC2)c2c(OC)cc(OC)c3c(-c4ccccc4)cc(=O)oc23)cc1 (centres undefined)	none
COC(=O)[C@H](C)N(Cc1ccc(Cl)c(Cl)c1)S(=O)(=O)CCN1CCCC1	D3 antag -68 (no result: D1 PAM, D1 agonist, D1 antagonist)
CN(Cc1ccc(Cl)cc1)C(C(=O)NC1CCCCC1)c1cc2ccccc2o1 (centres undefined)	none (no result: D1 PAM, D1 agonist, D1 antagonist)
O=C(COC(=O)c1cccc(S(=O)(=O)N2CCCCCC2)c1)Nc1ccccc1	none
CC(=O)Nc1ccc(S(=O)(=O)NC2(C(F)(F)F)C(=O)Nc3c2c(=O)[nH]c(=O)n3-c2cccc(Cl)c2)cc1 (centres undefined)	none (no result: D3 antag)
C=CCOC(=O)Nc1nc(CCNC(=O)OCc2ccccc2)c(C(=O)OC)s1	none (no result: D1 PAM, D1 agonist, D1 antagonist)
COc1ccc(C(=O)C2CCCN(C(=O)c3cccc(N4CCCC4=O)c3)C2)cc1OC (centres undefined)	none
CC(=O)Nc1ccc(S(=O)(=O)NCC(=O)OCC(=O)N2CCCCCC2)cc1	none
Cc1cc(C)cc(Nc2cc(C(=O)NCCCN(C)C3CCCCC3)c3ccccc3n2)c1	D1 agonist 43.7 (no result: D3 antag)
COc1ccc(OC)c(-n2c(SCC(=O)Nc3cc(C)on3)nnc2-c2c[nH]c3ccccc23)c1	D3 antag -51 (no result: D1 PAM)
COCCNC(=O)C(c1ccc(C)cc1)N(Cc1ccco1)C(=O)CCC(=O)Nc1ccccn1 (centres undefined)	D3 antag -89.5
c1ccc(-c2cn(-c3ccccc3)c3ncnc(N4CCN(c5ccccc5)CC4)c23)cc1	none (no result: D3 antag)
COc1cccc(-c2ccc3c(N)c(C(=O)c4ccc(Br)cc4)sc3n2)c1	D1 agonist 81 (no result: D3 antag)
C1=C\CCC2(OCCO2)C2(CC/1)OCCO2	none (no result: D1 PAM, D1 agonist, D1 antagonist)
O=C(/C(=N\Nc1ccc([N+](=O)[O-])cc1)Sc1nnnn1-c1ccccc1)c1ccccc1	D3 antag -82.1
CN1CCN(CCCNC(=O)c2nnc(Cc3c(F)cccc3Cl)o2)CC1	D3 antag inconclusive
COC(=O)C(=Cc1ccccc1[N+](=O)[O-])C(=O)OC	D3 antag -58
Cc1cccc(C)c1NC(=O)N1CCN(c2nc3ccccc3s2)CC1	none
CCC(C(=O)NC1CCCC1)n1c(C2CC2)nc2ccccc21 (centres undefined)	D3 antag inconclusive (no result: D1 PAM, D1 agonist, D1 antagonist)
Cn1c(=O)cc(OCCCC(=O)NCCN2CCN(c3ccccc3F)CC2)c2ccccc21	DRD3 agonist 39.4, D3 antag inconclusive (no result: D1 PAM)
O=[N+]([O-])c1cc(C(F)(F)F)ccc1NC1CCN(Cc2ccccc2)C1 (centres undefined)	D3 antag -74
Cc1ccc(C)c(Nc2nnc(-c3ccc(C)c(S(=O)(=O)NCC4CCCO4)c3)c3ccccc23)c1 (centres undefined)	D1 antagonist -38.6 (no result: D3 antag)
C/C(=C1/C(=O)N(c2ccc([N+](=O)[O-])cc2)N=C1c1ccccc1)N(C)C	D1 agonist 33.7 (no result: DRD3 agonist, D3 antag)
Cc1ccc(S(=O)(=O)/N=C2/NC(=O)/C(=C\c3cc(Br)cc(Br)c3O)S2)cc1	D1 agonist 276.4, D3 antag -52.6, D1 antagonist -51.7
Cc1c(C(=O)NCc2ccccc2)sc2nc3n(c(=O)c12)CCCCC3	D1 agonist 45 (no result: D3 antag)
CC1(Oc2cccc(C#N)c2)CCN(Cc2csc3ccccc23)C1 (centres undefined)	D3 antag -80.9 (no result: D1 PAM, D1 agonist, D1 antagonist)
O=C(Oc1cccc(Nc2ncnc3ccccc23)c1)c1ccccc1Cl	DRD3 agonist 39.7
O=C(CCN1C(=O)c2ccccc2C1=O)N1CCCCCC1	D3 antag -51
Cc1ccccc1OCCN1C(=O)c2ccccc2C1=O	none
O=C(NNC(=S)Nc1ccc(Cl)cc1Cl)C1CC1	none
O=C(NCc1ccco1)C1CCCCN1S(=O)(=O)c1ccc(F)cc1 (centres undefined)	D1 antagonist -38.7
O=C(c1cc2ccccc2oc1=O)N1CCN(c2ccc(F)cc2)CC1	none (no result: D3 antag)
NC(=O)CC(NC(=O)c1ccccc1)c1ccc(NCC2CC2)c([N+](=O)[O-])c1 (centres undefined)	D1 antagonist -44
Cc1cc(-c2nnc(SCC(=O)Nc3ccc(C)c(C)c3)n2N)n[nH]1	none
O=C(CCSCc1cccc(F)c1)NCCc1ccccc1	none
COc1ccc(C(Nc2cc(C)ccn2)c2ccc3ccc(C)nc3c2O)cc1 (centres undefined)	D3 antag -77.2
O=S(=O)(NCC(c1ccco1)N1CCN(c2ccccc2)CC1)c1ccccc1 (centres undefined)	none (no result: D3 antag, D1 antagonist)
COc1ccc(CCN2CCC(Nc3nc4ccccc4n3Cc3ccc(F)cc3)CC2)cc1	D1 agonist 112.2, D3 antag inconclusive
Cc1cc(C(C#N)c2ccc(Cl)cc2)c(Cl)cc1NC(=O)c1cc(I)cc(I)c1O (centres undefined)	D1 antagonist -33
Oc1ccc(-c2c(-c3ccsc3)sc3ccccc23)cc1	DRD3 agonist 36
O=C(NCCc1ccccc1)c1cc(Sc2cccc(Cl)c2)nc2ccccc12	D1 antagonist -43.4 (no result: D3 antag)
CCC1=NN(C(=O)Cc2ccc([N+](=O)[O-])cc2)C(O)(C(F)(F)F)C1 (centres undefined)	D1 agonist 33
CC(C)(C)n1nnnc1C(c1cccs1)N1CCN(C/C=C/c2ccccc2)CC1 (centres undefined)	D3 antag -122 (no result: D1 PAM, D1 agonist, D1 antagonist)
COC(=O)CN1C(=S)N(c2ccc(Cl)cc2)C(=O)C1CC(=O)Nc1ccc(F)cc1 (centres undefined)	none
COc1ccc(NS(=O)(=O)c2cccc(C(=O)NCc3ccccc3CN3CCCC3)c2)cc1	D3 antag inconclusive
Fc1cc(Br)ccc1Nc1c2c(nc3nc(-c4cccs4)nn13)CCCC2	none (no result: D3 antag)
O=C(Cn1c(Cn2c(-c3cnccn3)nc3ccccc32)nc2ccccc21)c1ccc(OC(F)(F)F)cc1	none (no result: D1 PAM, D1 agonist, D1 antagonist)
COc1ccc(C)cc1NC(=O)C(NS(=O)(=O)c1cccc2nsnc12)c1ccccc1 (centres undefined)	none (no result: D3 antag)
O=C1OC(C(=O)NCc2ccccc2)Cc2ccccc21 (centres undefined)	none
COc1ccc(N2CCN(C3CCCN(Cc4cccc(OC)c4)C3)CC2)cc1 (centres undefined)	none
Cc1cccc(Cn2nnc3c(=O)[nH]c(C4CCN(C(=O)c5ccc(F)cc5)CC4)nc32)c1	none (no result: D3 antag)
CC[C@]12c3[nH]c4cc(-c5ccco5)ccc4c3CCN1C(=O)[C@@H](CC(=O)NCC13CC4CC(CC(C4)C1)C3)C[C@@H]2C(=O)N1CCN(C(=O)c2ccco2)CC1	none (no result: D1 PAM, D1 agonist, D1 antagonist)
Cc1cccc2c1-c1sc(C(=O)NCCCN3CCC(C)CC3)cc1CO2	D3 antag -95
O=[N+]([O-])c1ccc([S+](=O)([O-])N2CCN([S+](=O)([O-])c3ccc4c(c3)OCCO4)CC2)c([N+](=O)[O-])c1	none (no result: DRD3 agonist, D3 antag)
O=c1c(Cl)c2oc3ccccc3nc-2c2ccccc12	D1 agonist 75
COc1cccc(N2CN(CCc3ccccc3)CNC2=S)c1	D1 antagonist -30.3
O=S(=O)(c1ccc(F)c(F)c1F)N1CCN(C(=S)NC2CC3CCC2C3)CC1 (centres undefined)	D1 antagonist -30
C=CCn1ccc(=NC=C(C#N)C#N)c2ccccc21	D1 agonist 31.3
COc1ccc(CCC(=O)NNC(=S)NCc2ccc(F)cc2)cc1	none

Source: PubChem BioAssay
